Source: PubChem BioAssay (NCATS)
Results filed as inconclusive are left out. A call without a number means that no potency is given here. Active and inactive are the calls of the source. Unless noted, the call rests on the fitted dose curve; in most records, active means well fitted curve in the direction sought with a large enough effect; inconclusive means small, poorly fitted or top-dose-only effect, or another doubt; inactive means no such curve, though single readings can be large; an effect the other way counts as inactive or inconclusive.

Experiments:
[1] = biological target: Aldehyde dehydrogenase, mitochondrial (Homo sapiens) (UniProt P05091); test: qHTS for Inhibitors of the Aldehyde Dehydrogenase Family (ALDH2) Primary screen (AID 2061308); further: nearly all actives have a fitted effect of over 55% in size; further: potency means the concentration at half of the fitted maximal effect
[2] = biological target: Aldehyde dehydrogenase, mitochondrial (Homo sapiens) (UniProt P05091); test: qHTS for Inhibitors of the Aldehyde Dehydrogenase Family (ALDH2) Confirmatory screens (AID 2061303; active means well fitted inhibition curve with a large enough effect; title and protocol of this record describe different tests; further: nearly all actives have a fitted effect of over 45% in size; further: potency means the concentration at half of the fitted maximal effect)
[3] = biological target: Retinaldehyde dehydrogenase 3 (Homo sapiens) (UniProt P47895); test: qHTS for Inhibitors of the Aldehyde Dehydrogenase Family (ALDH1A3) Confirmatory screens (AID 2061311); further: nearly all actives have a fitted effect of over 60% in size; further: potency means the concentration at half of the fitted maximal effect
[4] = biological target: Retinal dehydrogenase 2 (Homo sapiens) (UniProt O94788); test: qHTS for Inhibitors of the Aldehyde Dehydrogenase Family (ALDH1A2) Confirmation screens (AID 2061314); further: nearly all actives have a fitted effect of over 65% in size; further: potency means the concentration at half of the fitted maximal effect
[5] = biological target: Aldehyde dehydrogenase 1A1 (Homo sapiens) (UniProt P00352); test: qHTS for Inhibitors of the Aldehyde Dehydrogenase Family (ALDH1A1) Confirmatory screens (AID 2061316); further: nearly all actives have a fitted effect of over 65% in size; further: potency means the concentration at half of the fitted maximal effect
[6] = biological target: Retinaldehyde dehydrogenase 3 (Homo sapiens) (UniProt P47895); test: qHTS for Inhibitors of the Aldehyde Dehydrogenase Family (ALDH1A3) Primary screen (AID 2061315); further: potency means the concentration at half of the fitted maximal effect
[7] = biological target: Retinaldehyde dehydrogenase 3 (Homo sapiens) (UniProt P47895); test: qHTS for Inhibitors of the Aldehyde Dehydrogenase Family (ALDH1A3) Validation screen (AID 2061312); further: nearly all actives have a fitted effect of over 45% in size
[8] = BET inhibitor-based combinations targeting novel dependencies in MECOM-rearranged (r) AML: SET-2 cell line (AID 2202231); settings: SET-2 AML cells viability, CellTiter-Glo luminescence, 48 h; viability: active compounds read low, concentration not given here; further: potency means the concentration at half of the fitted maximal effect; nearly all actives have a fitted effect of over 35% in size
Summary of the method: (§1)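 Each compound was tested at eleven concentrations on cells seeded at 500/well. After two days' incubation, ATP-based luminescence reported viability; responses relative to DMSO and blank wells yielded AUC and cell-line-centred Z-AUC.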

[9] = BET inhibitor-based combinations targeting novel dependencies in MECOM-rearranged (r) AML: OCI-AML3 cell line (AID 2202232); settings: Potency: OCI-AML3 viability; further: potency means the concentration at half of the fitted maximal effect; nearly all actives have a fitted effect of over 35% in size
Summary of the method: as §1

[10] = BET inhibitor-based combinations targeting novel dependencies in MECOM-rearranged (r) AML: MV-4-11 cell line (AID 2202233); further: potency means the concentration at half of the fitted maximal effect; nearly all actives have a fitted effect of over 45% in size
Summary of the method: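 First, 500 cells per well were seeded; next, drugs were pinned as 11-point doses; then plates sat 48 hr in the incubator; finally CellTiter-Glo was added and luminescence read, with AUC and Z-AUC computed.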

[11] = BET inhibitor-based combinations targeting novel dependencies in MECOM-rearranged (r) AML: AML-191 cell line (AID 2202236; further: potency means the concentration at half of the fitted maximal effect; nearly all actives have a fitted effect of over 35% in size)
Summary of the method: as §1

[12] = BET inhibitor-based combinations targeting novel dependencies in MECOM-rearranged (r) AML: AML-194 cell line (AID 2202237; further: potency means the concentration at half of the fitted maximal effect; nearly all actives have a fitted effect of over 40% in size)
Summary of the method: as §1

N#CC(CCCN1CCN(/N=C/c2cccnc2)CC1)(c1ccccc1)c1ccccc1
Potency [1]: inactive

O=C(/C=C/c1ccc(O)c(O)c1)OC[C@H]1O[C@@H](OC2CCCCC2O)[C@H](O)[C@@H](O)[C@@H]1O (stereo partly specified)
Potency [1]: inactive

O=C1c2cccc3cccc(c23)C(=O)N1CCN1CCN(S(=O)(=O)c2cccc([N+](=O)[O-])c2)CC1
Potency [2]: inactive | Potency [3]: inactive | Potency [4]: inactive | Potency [5]: inactive

N#Cc1c(-c2ccc(Cl)c([N+](=O)[O-])c2)no[n+]1[O-]
Potency [2]: 2.83 µM (active) | Potency [1]: 0.398 µM (active) | Potency [4]: 2.83 µM (active) | Potency [6]: inactive | Potency [5]: 7.98 µM (active)

CN1CCC(Nc2nc(Nc3ccc(Oc4ccccc4)cc3)c3c(=O)[nH]cc(Br)c3n2)CC1
Potency [1]: inactive | Potency [7]: inactive | Potency [6]: inactive

CC(=O)CC1CCC(C(C)C(=O)OCC(O)CO)O1 (stereo unspecified)
Potency [1]: inactive | Potency [3]: 4.49 µM (active) | Potency [6]: 15.8 µM (active) | Potency [5]: 15.9 µM (active)

CC(C)CC(=O)O[C@@H]1O[C@H](CO)[C@@H](O[C@H]2O[C@H](C)[C@@H](N[C@H]3C=C(CO)[C@@H](O[C@H]4O[C@H](CO)[C@@H](O[C@H]5O[C@H](CO)[C@@H](O[C@H]6O[C@H](CO)[C@@H](O)[C@H](O)[C@H]6O)[C@H](O)[C@H]5O)[C@H](O)[C@H]4O)[C@H](O)[C@H]3O)[C@H](O)[C@H]2O)[C@H](O)[C@H]1O
Potency [1]: inactive | Potency [6]: inactive

Oc1ccc(-c2cnc3ccc(NCc4ccco4)nn23)cc1
Potency [1]: inactive | Potency [7]: inactive | Potency [6]: inactive

Cc1cc(C(=O)N2CCN(c3cccc(Cl)c3)CC2)n(-c2ccccc2)n1
Potency [1]: inactive | Potency [7]: inactive | Potency [6]: inactive | Potency [8]: 9.34 µM (active) | Potency [9]: 4.17 µM (active) | Potency [10]: 3.72 µM (active) | Potency [11]: 2.09 µM (active) | Potency [12]: 2.63 µM (active)
